According to PubChem BioAssay AID1159580 (chemical genetic matrix, 2015):
About 2,000 (36%) of roughly 5,500 compounds were called active. Another 18% or so got no clear call; they are omitted. Cut-off read from the data, not from the text of the source: active = normalized growth mostly below about 0.91 (no sharp cut-off); inconclusive = no clear call, values can overlap the other calls; inactive = mostly above about 0.92. The list shows a part of the results.

Experiment: chemical genetic growth profiling, strain panel (AID 1159580);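 note: tested at 20 µM; growth read once vehicle control cultures reached saturation at 30 °C; 1 = growth at the plate median or of vehicle wells; lower values mean less growth of the strain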
Settings: S. cerevisiae deletion strains, growth OD

Measured: normalized growth

COP(=O)(OC)C(O)C(Cl)(Cl)Cl (stereo not drawn)
inactive: locus YHR030C, strain SLT2, stronger effect = lower value 0.998 | locus YHR079C, strain IRE1, stronger effect = lower value 1.03 | locus YJL095W, strain BCK1, stronger effect = lower value 1.01 | locus YJR066W, strain TOR1, stronger effect = lower value 0.938 | locus YLR113W, strain HOG1, stronger effect = lower value 1 | locus YNL183C, strain NPR1, stronger effect = lower value 0.962 | locus YOR231W, strain MKK1, stronger effect = lower value 1.03 | locus YPL256C, strain CLN2, stronger effect = lower value 0.988
